Out of some 420,000 compounds screened, about 64,000 (15%) were called active. Roughly 27% stayed inconclusive and do not appear here. These entries were drawn from the full list. Unmarked numbers belong to inactive results. The call rests on the fitted dose curve; in most records, active means well fitted inhibition curve with a large enough effect; inconclusive means small, poorly fitted or top-dose-only effect; inactive means flat fitted curve, though single readings scatter.
Assay: qHTS for Inhibitors of human tyrosyl-DNA phosphodiesterase 1 (TDP1): qHTS in cells in absence of CPT; further: nearly all actives have a fitted effect of over 55% in size
Conditions: DT40 Tdp1-/- hTDP1 cells, no CPT, ATP luminescence, 48 h; activity change, negative = growth inhibition: at 46.2 µM (top of the series)
Procedure, shortened: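 Growth of hTDP1-complemented DT40 Tdp1-knockout cells is measured by ATP luminescence after at least 48 hr compound exposure at 37 °C, with DMSO substituting for the 20 nM CPT used in the parallel screen.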
On the % scale 0 is the no-effect control and ±100 the full control effect; potency means the concentration at half of the fitted maximal effect.

Row | Compound | activity change, negative = growth inhibition [%] | Potency
1 | Cc1ccc(N=C2SCCCN2C(=O)c2cccc(N3C(=O)CCC3=O)c2)cc1Cl | -7.58 | –
2 | Cn1cnnc1Sc1ccc(S(C)(=O)=O)cc1[N+](=O)[O-] | -23.8 | –
3 | CCCc1cc(C(=O)Nc2ccc(C(=O)OC)cc2)cs1 | 6.02 | –
4 | Cc1ccccc1-n1c(SCC(=O)Nc2cccc3ccccc23)nc(O)cc1=O | 18.6 | –
5 | O=C(Nc1ccc(N2CCOCC2)nc1)c1c(F)cccc1F | -8.61 | –
6 | CC(=O)NCc1ccc(S(=O)(=O)NC2CCN(Cc3ccccc3)CC2)cc1 | -25.9 | –
7 | CN(C)c1ccc(C2N(C)C(=O)c3ccccc3N2C)cc1 (configuration not stated) | -15 | –
8 | O=C(Nc1ccc(Cl)cc1)c1csc([C@@H]2O[C@H](CO)[C@H](O)[C@H](O)[C@H]2O)n1 | -0.432 | –
9 | Cn1cc(/C=C/C(=O)N2CCCC(C(=O)c3ccc(C(F)(F)F)cc3)C2)cn1 (configuration not stated) | -27.1 | –
10 | CCOc1cc(C)c(Cl)cc1S(=O)(=O)n1nnc2ccccc21 | 0.99 | –
11 | O=C1[C@H]2[C@@H](c3ccc(C(F)(F)F)cc3)N[C@]3(CCCN(Cc4ccc(Cl)cc4)C3=O)[C@H]2C(=O)N1Cc1ccccc1 | – | 20.6 µM (active)
12 | O=C(COc1ccccc1[N+](=O)[O-])N/N=C/c1ccc[nH]1 | -15.9 | –
13 | CCOC(=O)C(NC(=O)CC(C)C)(Nc1sc2c(c1C(N)=O)CCCC2)C(F)(F)F (configuration not stated) | -25.5 | –
14 | COc1cc(NC(=O)C2=CC(c3ccc(C)cc3)=NS(=O)(=O)N2C)cc(OC)c1OC | -45.5 | –
15 | CCOc1c(Br)cc(/C=C2\C(=O)N(CCC#N)N=C2C)cc1OC | – | 29.1 µM (active)
16 | COC(=O)C1CCN(C(=O)COC(=O)c2cc(S(=O)(=O)N3CCOCC3)ccc2C)CC1 | -11 | –
17 | CCOC(=O)c1c(NC(=O)COc2cc(C)ccc2C(C)C)sc(C)c1C | -16.8 | –
18 | COc1ccc(C)cc1NC(=O)CCS(=O)(=O)c1cccc2nonc12 | -7.48 | –
19 | O=S(=O)(Cc1cc(Cl)nc(-c2cccnc2)n1)c1ccccc1 | -24.3 | –

Row | Compound | activity change, negative = growth inhibition [%] | Potency
20 | COc1ccc(C(=O)Nc2cccc(S(C)(=O)=O)c2)cc1 | – | 23.1 µM (active)
21 | COc1ccccc1C(=O)NC(=S)NC12CC3CC(CC(C3)C1)C2 | -21 | –
22 | COc1ccc(-n2nnnc2SCC(=O)NCc2cccs2)cc1 | 4.79 | –
23 | Cc1ccc(S(=O)(=O)N(C)CC(=O)OCC(=O)N2CC(=O)Nc3ccccc32)cc1 | -9.32 | –
24 | COc1ccc(Br)cc1S(=O)(=O)N1CCN=C1C | -23.6 | –
25 | Cc1ccc(C(=O)NCCN2CCOCC2)cc1C | -4.96 | –
26 | COc1ccc2c(c1)NC(=O)C2CC(=O)N1CCOc2c(cc(-c3cnc4ccccc4c3)cc2OC)C1 (configuration not stated) | – | 18.4 µM (active)
27 | Cc1nnc(NC(=O)CCC(=O)N2CCC(C)CC2)s1 | -3.07 | –
28 | O=[N+]([O-])c1ccc(C(S(=O)(=O)Cc2ccccc2)S(=O)(=O)Cc2ccccc2)cc1 | – | 18.4 µM (active)
29 | COc1ccc(-c2csc(NC(=O)CCCc3cccs3)n2)cc1 | -3.64 | –
30 | Cc1cc(=O)[nH]c(N/N=C/c2ccc3c(c2)OCCO3)n1 | 16.8 | –
31 | O=C(COc1ccccc1)NCCc1nc2ccccc2[nH]1 | 0.1 | –
32 | CCc1ccc(NS(=O)(=O)c2ccc3[nH]cc(C(=O)NCCc4cccc(C)c4)c(=O)c3c2)cc1 | -25 | –
33 | CCCCn1c(N)c(N(CCC(C)C)C(=O)c2ccc(COc3ccccc3)o2)c(=O)[nH]c1=O | -8.96 | –
34 | Cc1cc(C)c(-c2c(O)c3ccccc3n(C)c2=O)c(C)c1 | -15.9 | –
35 | CN(c1cccc(NC(=O)Nc2ccc(Cl)cc2)c1)S(C)(=O)=O | – | 25.9 µM (active)
36 | CCC1=C(C(=O)OC)C(c2cc(OC)ccc2OC)C(C#N)=C(N)O1 (configuration not stated) | -25 | –
37 | C=C1CCN([C@H](C(=O)NCc2cc(OC)c(OC)c(OC)c2)C(C)C)S(=O)(=O)c2ccccc21 | -3.89 | –
38 | O=C(Nc1ccccc1C(=O)N1CCOCC1)c1ccc(Cl)cc1 | 4.37 | –

Row | Compound | activity change, negative = growth inhibition [%] | Potency
39 | Cc1ccc(OC(=O)c2ccccc2C(=O)OCC(F)(F)C(F)F)cc1 | -4.89 | –
40 | Cc1cc(C)n2c(NCc3ccccc3)c(CC(C)C)nc2n1 | – | 23.1 µM (active)
41 | CC(C)OCCCNc1ncnc2c1[nH]c1ccc(F)cc12 | – | 2.91 µM (active)
42 | COc1ccc(C)cc1N(C)C(=O)c1coc(=O)c2ccccc12 | -19.8 | –
43 | C/C(=N\NC(=O)c1ccccc1F)c1ccccn1 | – | 0.517 µM (active)
44 | CS(=O)(=O)N1CCN(c2cccc(Cl)n2)CC1 | -12.8 | –
45 | CCc1ccc2oc(-c3ccc(C)c(NC(=O)/C=C/c4ccco4)c3)nc2c1 | – | 18.4 µM (active)
46 | COc1ccc(CCNC(=O)COC(=O)c2ncc(Cl)c(Cl)c2Cl)cc1OC | 3.75 | –
47 | NS(=O)(=O)c1ccc(CCNC(=O)CCCCCn2c(=O)[nH]c3ccccc3c2=O)cc1 | -12.8 | –
48 | Cc1ccc(NC(=O)NC(=O)c2ccccc2)cc1F | -4.06 | –
49 | CCOc1ccc(C2=CC(c3ccccc3)n3ncnc3N2)cc1 (configuration not stated) | -26.4 | –
50 | CC(C)[C@@H](NC(=O)OC(C)(C)C)C(=O)NCC1CCC(C(=O)N[C@@H](Cc2ccccc2)C(=O)O)CC1 (some centres not stated) | -10.5 | –
51 | CCOC(=O)c1sc(=S)n2c1[nH]c(=O)c1ccc(C(=O)OC)cc12 | – | 5.8 µM (active)
52 | CCN(CC)S(=O)(=O)c1ccc(NC(=O)c2cnc(C)cn2)cc1 | 3.23 | –
53 | COc1cc(OC)cc(C(=O)NNC(=O)Cc2cccs2)c1 | -1.43 | –
54 | COc1ccc2sc(-c3ccc(N(C)C)cc3)c(C#CCO)c2c1 | – | 18.4 µM (active)
55 | Cc1ccc(C(=O)COc2cccc(NC(=O)c3ccco3)c2)cc1 | – | 20.6 µM (active)
56 | CCc1ccc(CNC(=O)C2CCN(c3nn4cc(-c5ccc(F)cc5)nc4s3)CC2)cc1 | -16.1 | –
57 | COc1cccc(NC(=O)CN(C)C(=O)Cc2ccc(Cl)cc2Cl)c1 | -1.62 | –

— PubChem BioAssay AID686978 (National Center for Advancing Translational Sciences (NCATS), 2013)
